PubChem BioAssay (Tox21)
Several values for one entry are separate records, joined by “and”; a condition that tells them apart may be missing. Identical values can stand only once. Some structures have more than one record in an assay (separate samples or runs), and their calls can disagree. Activity calls are given as the source filed them. Unless noted, the call rests on the fitted dose curve; in most records, active means well fitted curve in the direction sought with a large enough effect in the repeat runs; inconclusive means weak or mixed curves; inactive means no such curve, though single readings can be large; an effect the other way counts as inactive or inconclusive.

What was measured:
[1] = qHTS assay for identifying genotoxic compounds that show differential cytotoxicity against isogenic chicken DT40 cell lines with known DNA damage response pathways - wild type cell line (AID 743012); further: nearly all actives have a fitted effect of over 60% in size; further: potency means the concentration at half of the fitted maximal effect
Outline: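 Wild type DT40, 300 cells/well, ~0.5 h settle at 37 C/5% CO2; compounds in DMSO added by pintool; 40 h at 37 C/5% CO2; CellTiter-Glo, 30 min RT; luminescence.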

[2] = qHTS assay for identifying genotoxic compounds that show differential cytotoxicity against isogenic chicken DT40 cell lines with known DNA damage response pathways - Rev3 mutant cell line (AID 743014); further: nearly all actives have a fitted effect of over 55% in size; further: potency means the concentration at half of the fitted maximal effect
[3] = qHTS assay for identifying genotoxic compounds that show differential cytotoxicity against isogenic chicken DT40 cell lines with known DNA damage response pathways - Rad54/Ku70 mutant cell line (AID 743015); further: nearly all actives have a fitted effect of over 60% in size; further: potency means the concentration at half of the fitted maximal effect
[4] = target: Androgen receptor (Homo sapiens) (UniProt P10275); assay: qHTS assay to identify small molecule agonists of the androgen receptor (AR) signaling pathway using the MDA cell line (AID 743040; further: nearly all actives have a fitted effect of over 20% in size)
Sequence of Androgen receptor (Homo sapiens) (P10275 whole entry, looked up): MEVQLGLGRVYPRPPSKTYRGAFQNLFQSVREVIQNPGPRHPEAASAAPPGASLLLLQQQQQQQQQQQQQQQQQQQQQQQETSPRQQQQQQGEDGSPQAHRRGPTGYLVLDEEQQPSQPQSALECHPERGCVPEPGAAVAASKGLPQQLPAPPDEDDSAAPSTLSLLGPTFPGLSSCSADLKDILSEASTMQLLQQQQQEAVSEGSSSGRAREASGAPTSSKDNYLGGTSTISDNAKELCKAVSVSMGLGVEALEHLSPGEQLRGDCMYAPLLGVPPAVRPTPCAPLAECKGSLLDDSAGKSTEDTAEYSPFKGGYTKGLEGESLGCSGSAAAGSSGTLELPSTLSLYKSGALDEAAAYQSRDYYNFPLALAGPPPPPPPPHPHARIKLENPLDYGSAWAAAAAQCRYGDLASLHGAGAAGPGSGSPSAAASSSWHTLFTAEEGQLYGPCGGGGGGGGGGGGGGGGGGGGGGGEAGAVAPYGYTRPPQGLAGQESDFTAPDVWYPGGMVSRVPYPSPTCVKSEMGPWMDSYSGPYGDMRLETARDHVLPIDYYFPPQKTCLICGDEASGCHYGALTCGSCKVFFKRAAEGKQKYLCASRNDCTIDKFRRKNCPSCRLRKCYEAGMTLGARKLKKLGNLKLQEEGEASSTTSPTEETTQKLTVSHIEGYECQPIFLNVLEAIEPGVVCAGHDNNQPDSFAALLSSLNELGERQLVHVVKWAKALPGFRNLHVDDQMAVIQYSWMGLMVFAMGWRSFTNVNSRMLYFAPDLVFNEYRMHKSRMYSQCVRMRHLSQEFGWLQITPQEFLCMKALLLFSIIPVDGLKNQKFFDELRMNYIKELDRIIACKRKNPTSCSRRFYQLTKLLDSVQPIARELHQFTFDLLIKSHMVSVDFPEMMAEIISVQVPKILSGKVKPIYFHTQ
Outline: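 MDA-kb2 breast carcinoma cells carrying MMTV-luciferase (responsive to AR and GR), plated 5 h then treated 16 h with compounds at 37C, 0% CO2. Read-out was ONE-Glo luminescence after 30 min at room temperature.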

[5] = qHTS assay to identify small molecule antagonists of the androgen receptor (AR) signaling pathway using the MDA cell line - cell viability counter screen (AID 743041; further: nearly all actives have a fitted effect of over 45% in size; further: potency means the concentration at half of the fitted maximal effect)
Outline: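 MDA-kb2 AR-luc cells (MMTV-luciferase, AR/GR responsive) treated with compounds plus R1881 agonist for 16 h at 37C. CellTiter-Fluor added at 15.5 h; fluorescence read after 30 min in the same wells.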

[6] = qHTS assay to identify small molecule antagonists of the thyroid receptor (TR) signaling pathway - cell viability counter screen (AID 743064); further: nearly all actives have a fitted effect of over 50% in size; further: potency means the concentration at half of the fitted maximal effect
Outline: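 Same-well viability check: GH3.TRE-Luc cells stimulated with 1 nM T3 alongside test compound for 23.5 h, followed by CellTiter-Fluor fluorescence.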

[7] = qHTS assay to identify small molecule antagonists of the thyroid receptor (TR) signaling pathway (AID 743065); further: nearly all actives have a fitted effect of over 55% in size; further: potency means the concentration at half of the fitted maximal effect
Outline: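 GH3.TRE-Luc rat pituitary cells (two TREs driving luciferase) were dosed with compound, then stimulated with 1 nM T3 (final) for 23.5 h at 37 C. ONE-Glo luminescence was the read-out, with CellTiter-Fluor fluorescence as the cytotoxicity counter-screen.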

[8] = qHTS assay to identify small molecule antagonists of the estrogen receptor alpha (ER-alpha) signaling pathway - cell viability counter screen (AID 743074; calls by dose curve;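 further: HEK293 cells carrying ER-alpha-UAS-bla reporter stimulated with 17beta-estradiol; nearly all actives have a fitted effect of over 45% in size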; further: potency means the concentration at half of the fitted maximal effect)
[9] = target: Estrogen receptor (Homo sapiens) (UniProt P03372); assay: qHTS assay to identify small molecule agonists of the estrogen receptor alpha (ER-alpha) signaling pathway (AID 743075; calls by dose curve; further: potency means the concentration at half of the fitted maximal effect); settings: HEK293 ER-alpha-UAS-bla, beta-lactamase FRET ratio, 18 h; activation: at 70.1 µM (top of the series)
Sequence of Estrogen receptor (Homo sapiens) (P03372 whole entry, looked up): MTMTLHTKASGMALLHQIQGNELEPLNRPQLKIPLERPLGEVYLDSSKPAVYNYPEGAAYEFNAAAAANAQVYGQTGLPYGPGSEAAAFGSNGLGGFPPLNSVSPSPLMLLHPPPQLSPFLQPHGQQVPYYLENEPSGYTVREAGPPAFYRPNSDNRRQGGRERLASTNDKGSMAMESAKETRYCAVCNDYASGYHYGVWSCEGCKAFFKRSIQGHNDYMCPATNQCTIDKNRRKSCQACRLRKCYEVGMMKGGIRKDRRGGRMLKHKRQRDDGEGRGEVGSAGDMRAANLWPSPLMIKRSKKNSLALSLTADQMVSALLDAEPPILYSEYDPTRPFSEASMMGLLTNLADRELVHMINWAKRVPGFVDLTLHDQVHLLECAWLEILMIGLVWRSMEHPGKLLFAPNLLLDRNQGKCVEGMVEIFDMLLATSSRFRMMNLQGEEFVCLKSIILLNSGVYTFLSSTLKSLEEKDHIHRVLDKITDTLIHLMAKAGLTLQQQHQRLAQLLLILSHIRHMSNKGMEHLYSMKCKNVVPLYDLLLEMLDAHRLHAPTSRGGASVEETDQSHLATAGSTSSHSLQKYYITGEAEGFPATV

[10] = qHTS assay to identify small molecule antagonists of the estrogen receptor alpha (ER-alpha) signaling pathway using the BG1 cell line (AID 743080; calls by dose curve;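 further: BG1 cells stimulated with 17beta-estradiol alongside compound; nearly all actives have a fitted effect of over 25% in size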; further: potency means the concentration at half of the fitted maximal effect)
Outline: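 Luminescence from a 4×ERE-luciferase reporter in BG1-Luc-4E2 cells served as read-out. Cells, pre-cultured 5 days in stripped-serum phenol-red-free medium, were exposed to compound with 17beta-estradiol co-stimulation for 21.5 h at 37 C.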

[11] = qHTS assay to identify small molecule antagonists of the estrogen receptor alpha (ER-alpha) signaling pathway using the BG1 cell line - cell viability counter screen (AID 743081);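 further: compound given together with 17beta-estradiol as the ER stimulus; nearly all actives have a fitted effect of over 45% in size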; further: potency means the concentration at half of the fitted maximal effect
[12] = target: Aromatase (Homo sapiens) (UniProt P11511); assay: qHTS assay to identify aromatase inhibitors (AID 743083); further: nearly all actives have a fitted effect of over 55% in size; further: potency means the concentration at half of the fitted maximal effect
Sequence of Aromatase (Homo sapiens) (P11511 whole entry, looked up): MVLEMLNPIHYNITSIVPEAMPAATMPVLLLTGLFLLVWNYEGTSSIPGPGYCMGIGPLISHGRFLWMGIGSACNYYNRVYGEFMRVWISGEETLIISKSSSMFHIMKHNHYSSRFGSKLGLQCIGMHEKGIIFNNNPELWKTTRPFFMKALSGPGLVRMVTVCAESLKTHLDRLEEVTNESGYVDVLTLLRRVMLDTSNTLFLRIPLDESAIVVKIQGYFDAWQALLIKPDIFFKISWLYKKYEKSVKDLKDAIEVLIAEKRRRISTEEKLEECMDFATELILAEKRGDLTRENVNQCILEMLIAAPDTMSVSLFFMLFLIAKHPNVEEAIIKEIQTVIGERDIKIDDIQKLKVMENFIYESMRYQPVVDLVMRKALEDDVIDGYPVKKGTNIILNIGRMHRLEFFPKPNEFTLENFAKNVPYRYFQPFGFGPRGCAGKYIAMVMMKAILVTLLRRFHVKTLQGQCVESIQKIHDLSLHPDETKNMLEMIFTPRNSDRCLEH

[13] = qHTS assay to identify aromatase inhibitors - cell viability counter screen (AID 743084);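 further: cells stimulated with testosterone during compound exposure; nearly all actives have a fitted effect of over 55% in size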; further: potency means the concentration at half of the fitted maximal effect
[14] = qHTS assay to identify small molecule antagonists of the androgen receptor (AR) signaling pathway - cell viability counter screen (AID 743033; further: nearly all actives have a fitted effect of over 45% in size; further: potency means the concentration at half of the fitted maximal effect)
[15] = test system: thyroid hormone receptor (rat, GH3 cells); assay: qHTS assay to identify small molecule agonists of the thyroid receptor (TR) signaling pathway (AID 743066; calls by dose curve)
[16] = target: Androgen receptor (Homo sapiens) (UniProt P10275); assay: qHTS assay to identify small molecule antagonists of the androgen receptor (AR) signaling pathway using the MDA cell line (AID 743042; further: nearly all actives have a fitted effect of over 55% in size; further: potency means the concentration at half of the fitted maximal effect)
Outline: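 MDA-kb2 breast carcinoma cells carrying MMTV-luciferase (AR/GR responsive) were co-treated with compounds and the agonist R1881 for 16 h at 37C. Inhibition read as ONE-Glo luminescence; CellTiter-Fluor fluorescence measured in parallel for cytotoxicity.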

[17] = target: Estrogen receptor (Homo sapiens) (UniProt P03372); assay: qHTS assay to identify small molecule antagonists of the estrogen receptor alpha (ER-alpha) signaling pathway (AID 743069; active means well fitted curve in the direction sought with a large enough effect in the signal ratio in the repeat runs, not every such curve was filed as active; inconclusive means weak or mixed curves, or effect the other way; inactive means no such curve, though single readings can be large or run the other way; the % refers to the signal ratio; further: potency means the concentration at half of the fitted maximal effect)
Outline: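 HEK293 ER-alpha-UAS-bla GripTite cells, held overnight in 2% charcoal-stripped FBS, 5,000 cells/well, preincubated 4 h, then compound plus 17beta-estradiol for 18 h at 37C. Beta-lactamase read by LiveBLAzer B/G FRET substrate, 2 h at room temperature.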

[18] = target: Estrogen receptor (Homo sapiens) (UniProt P03372); assay: qHTS assay to identify small molecule agonists of the estrogen receptor alpha (ER-alpha) signaling pathway using the BG1 cell line (AID 743079); settings: BG1Luc4E2 cells, ERE-luciferase agonist, 22 h; further: nearly all actives have a fitted effect of over 20% in size; further: potency means the concentration at half of the fitted maximal effect
[19] = target: Androgen receptor (Homo sapiens) (UniProt P10275); assay: qHTS assay to identify small molecule antagonists of the androgen receptor (AR) signaling pathway (AID 743035; active means well fitted inhibition curve with a large enough effect in the signal ratio in the repeat runs, not every such curve was filed as active; inconclusive means weak or mixed curves, or effect the other way; inactive means no such curve, though single readings can be large or run the other way; the % refers to the signal ratio; further: potency means the concentration at half of the fitted maximal effect)
Outline: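 Fluorescence from a beta-lactamase FRET substrate (LiveBLAzer B/G, 2 h, room temperature) measured inhibition of R1881-stimulated signaling in GeneBLAzer AR-UAS-bla HEK293 cells exposed to compound for 16 h at 37C.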
On the % scale 0 is the no-effect control and ±100 the full control effect.

c1cc(C(c2ccc(OCC3CO3)cc2)c2ccc(OCC3CO3)cc2)ccc1OCC1CO1 (stereo unspecified)
inactive: Potency [4] | Potency [5] | Potency [8] | Potency [9] | Potency [10] | Potency [11]
active: Potency [1] 24.3 µM | Potency [2] 0.969 µM | Potency [3] 13.7 µM | Potency [6] 17.2 µM | Potency [7] 12.2 µM | Potency [12] 68.6 µM | Potency [13] 54.5 µM

CCCCCCCCn1sc(Cl)c(Cl)c1=O
active: Potency [1] 0.433 µM | Potency [3] 0.686 µM | Potency [14] 6.16 µM | Potency [6] 27.3 µM | Potency [7] 27.3 µM | Potency [12] 4.86 µM | Potency [13] 5.45 µM
inactive: Potency [5] | Potency [15] | Potency [9]

Oc1ccc(N=Nc2ccccc2)cc1
inactive: Potency [4] | Potency [16] | Potency [15] | Potency [12]
active: Potency [2] 61.9 µM | Potency [6] 49.2 µM | Potency [7] 61.9 µM | Potency [17] 39.4 µM [inconclusive] | Potency [9] 49.6 µM [inconclusive] | Potency [18] 6.19 µM | Potency [13] 31 µM

CCCCC(CC)COC(=O)c1ccccc1C(=O)O (stereo unspecified)
inactive: Potency [14] | Potency [6] | Potency [15]

CCCCCCOC(=O)c1ccc(O)cc1
21.7 µM (active) and inactive: Potency [1]
inactive: Potency [14] | Potency [4] | Potency [5] | Potency [16] | Potency [6] | Potency [7] | Potency [15] | Potency [8] | Potency [11]
active: Potency [3] 48.6 µM | Potency [9] 49 µM [inconclusive] and 24.5 µM [inconclusive] | Potency [18] 5.45 µM and 17.2 µM

Cc1ccc(O)c(C(C)(C)C)c1
61 µM (active) and inactive: Potency [11]
15.3 µM (active) and inactive: Potency [12]
17.2 µM (active) and inactive: Potency [6] | Potency [13]
inactive: Potency [15]
active: Potency [2] 13.7 µM | Potency [14] 15.5 µM

[Cl][Au]([Cl])[Cl]
active: Potency [2] 12.2 µM | Potency [3] 13.7 µM | Potency [14] 21.9 µM | Potency [5] 48.6 µM | Potency [6] 3.86 µM | Potency [12] 24.3 µM | Potency [13] 27.3 µM

CCOC(=O)c1nc(C(Cl)(Cl)Cl)n(-c2ccc(Cl)cc2Cl)n1
inactive: Potency [4] | Potency [5] | Potency [8] | Potency [9] | Potency [10]
active: Potency [1] 48.6 µM | Potency [3] 30.6 µM | Potency [14] 49 µM | Potency [16] 68.6 µM | Potency [7] 68.6 µM | Potency [12] 61.1 µM

CCCCC(CC)COP(=O)(O)OCC(CC)CCCC (stereo unspecified)
active: Potency [6] 27.4 µM | Potency [7] 61.3 µM | Potency [17] 4.36 µM [inconclusive] | Potency [8] 39 µM
inactive: Potency [14] | Potency [15] | Potency [9] | Potency [10] | Potency [11] | Potency [12] | Potency [13]

CC1(C)CCC(C)(C)c2cc(C(=O)Nc3ccc(C(=O)O)cc3)ccc21
inactive: Potency [4] | Potency [8] | Potency [9] | Potency [11] | Potency [12]
active: Potency [3] 21.7 µM | Potency [19] 49 µM | Potency [6] 68.6 µM | Potency [7] 48.6 µM | Potency [10] 0.0043 µM

Oc1cccc(-c2c3nc(c(-c4cccc(O)c4)c4ccc([nH]4)c(-c4cccc(O)c4)c4nc(c(-c5cccc(O)c5)c5ccc2[nH]5)CC4)C=C3)c1
inactive and 26.6 µM (active): Potency [12]
inactive: Potency [4] | Potency [16] | Potency [9] | Potency [10]
active: Potency [1] 29.8 µM | Potency [2] 29.8 µM | Potency [5] 23.7 µM | Potency [6] 11.9 µM and 10.6 µM | Potency [7] 8.41 µM and 7.5 µM | Potency [11] 9.44 µM and 11.9 µM | Potency [13] 29.8 µM and 21.1 µM
inactive and 23.9 µM (active): Potency [14]

O=C(Nc1cccc(C(F)(F)F)c1)c1cc(Br)cc(Br)c1O
inactive: Potency [9]
active: Potency [1] 5.31 µM and 6.11 µM | Potency [2] 5.96 µM and 7.7 µM | Potency [3] 6.68 µM and 4.86 µM | Potency [14] 4.25 µM and 4.36 µM | Potency [5] 11.9 µM and 10.9 µM | Potency [6] 5.96 µM and 2.43 µM | Potency [7] 2.98 µM and 1.09 µM | Potency [8] 1.34 µM and 977 nM | Potency [12] 11.9 µM and 4.86 µM

OCc1c[nH]c2ccccc12
inactive: Potency [4] | Potency [15]
active: Potency [1] 30.6 µM | Potency [3] 64.8 µM | Potency [6] 62.9 µM | Potency [7] 54.5 µM | Potency [9] 4.36 µM [fluorescent] | Potency [12] 33.4 µM

CCN(CC)CCNC(=O)c1c(C)[nH]c(/C=C2\C(=O)Nc3ccc(F)cc32)c1C
inactive: Potency [14] | Potency [5] | Potency [8]
active: Potency [1] 5.96 µM | Potency [2] 9.44 µM | Potency [3] 7.5 µM | Potency [6] 26.6 µM | Potency [11] 9.44 µM | Potency [13] 26.6 µM

ON=C1CCCC1
inactive: Potency [1] | Potency [2] | Potency [3] | Potency [14] | Potency [19] | Potency [4] | Potency [16] | Potency [6] | Potency [7] | Potency [15] | Potency [17] | Potency [8] | Potency [9] | activation ([18]; at 95 µM (top of the series)) 13.6% | Potency [10] | Potency [11] | Potency [12] | Potency [13]

CC(C)(C)c1ccc(C(=O)CCCN2CCC(OC(c3ccccc3)c3ccccc3)CC2)cc1
active: Potency [3] 5.96 µM | Potency [6] 11.9 µM | Potency [7] 13.3 µM | Potency [8] 23.9 µM
inactive: Potency [14] | Potency [12] | Potency [13]
